Assay outcomes deposited in PubChem BioAssay by National Center for Advancing Translational Sciences (NCATS).
The list is not random: actives were taken first. Their share in the collection is about 5.3%.
IMPase cell inh = IMPase inhibition in cells | 120,000 tested, under 10 active | CHO-M1 cells, IP1 accumulation, HTRF TR-FRET ratio | P97697 | inhibition (IP1 accumulation), % at 46.1 µM; active = well fitted curve in the direction sought with a large enough effect in the signal ratio, not every such curve was filed as active; inconclusive = small, poorly fitted or top-dose-only effect, or a change in a side signal; inactive = no such curve, though single readings can be large or run the other way; the % refers to the signal ratio;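 note: cells stimulated with carbachol in lithium chloride buffer; plate controls were DMSO basal wells for no effect and reference inhibitor wells for full effect; higher means more IMPase inhibition seen as more IP1 and lower FRET ratio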
Target sequence (P97697 whole entry, looked up): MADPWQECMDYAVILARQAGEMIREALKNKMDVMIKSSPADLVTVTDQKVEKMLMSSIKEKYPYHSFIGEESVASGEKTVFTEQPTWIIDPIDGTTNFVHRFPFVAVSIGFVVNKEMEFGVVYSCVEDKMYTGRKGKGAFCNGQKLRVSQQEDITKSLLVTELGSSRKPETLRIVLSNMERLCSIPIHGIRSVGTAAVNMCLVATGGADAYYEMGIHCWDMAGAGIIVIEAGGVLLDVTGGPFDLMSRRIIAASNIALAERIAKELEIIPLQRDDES
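In this qHTS, compounds (final up to 46 uM) act on CHO-M1 cells that are then activated through the M1 receptor with carbachol, in pH 7.4 buffer containing 50 mM LiCl, for 30 min. IP1 accumulation is quantified by the IP-One immunoassay.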
PNC assembly inh = blocks assembly of the perinucleolar compartment; PC3M PTB-GFP, PNC prevalence imaging, 16 h; stronger effect = lower value; activity change (PNC), negative = inhibition, % at 10 µM; 140,000 compounds, 3.1% hits; AID 2417;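 active = readout at or below -70, meaning at least 70% loss of cells showing the perinucleolar compartment, a nuclear body marking cancer cells; inconclusive = readout between -30 and a set limit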;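 note: plate controls were DMSO wells for no effect and camptothecin positive control wells for full effect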
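PC3M cells stably expressing PTB-GFP, 750–1000 cells/well, treated 16 h at 37 °C with compound (23 nl of library stock), in duplicate. After paraformaldehyde fixation and Hoechst stain, imaged at 20x; PNC prevalence scored by image analysis.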
HPGD block = blocks human HPGD enzyme activity. P15428. 150,000 compounds, 4.3% hits. Potency, µM, for inactives: top-dose activity change, negative = inhibition, actives largely listed as inhibitors. purified HPGD, NADH fluorescence kinetic, PGE2 substrate. AID 894; active = well fitted inhibition curve with a large enough effect, not every such curve was filed as active; inconclusive = small, poorly fitted or top-dose-only effect, or another doubt; inactive = no such curve, though single readings can be large or run the other way; note: potency is the fitted concentration of half-maximal effect
Target sequence (P15428 whole entry, looked up): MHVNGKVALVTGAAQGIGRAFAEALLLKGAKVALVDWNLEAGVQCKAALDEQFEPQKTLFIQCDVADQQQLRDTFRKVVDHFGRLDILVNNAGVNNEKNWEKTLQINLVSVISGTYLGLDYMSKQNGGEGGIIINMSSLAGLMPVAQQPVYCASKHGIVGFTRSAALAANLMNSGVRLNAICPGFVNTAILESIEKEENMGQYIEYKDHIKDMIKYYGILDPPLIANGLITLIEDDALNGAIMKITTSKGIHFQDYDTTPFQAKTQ
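NADH formation kinetics: reaction with 30 uM PGE2 and 1 mM NAD+ (final), 20 nM enzyme, Tris-HCl pH 8 with Tween 20, after 15 min compound preincubation at room temperature. Fluorescence change, last versus first of five reads.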
15-hLO-2 inh = blocks human 15-lipoxygenase 2 activity | O15296 | Potency, µM (titrated, usually from 57.1 µM), for inactives: at the highest dose activity change, negative = inhibition, actives largely listed as inhibitors | AID 881 | 110,000 compounds, 0.56% hits | purified 15hLO-2, xylenol orange hydroperoxide absorbance; note: potency is the fitted concentration of half-maximal effect; nearly all actives have a fitted effect of over 60% in size
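Read-out: hydroperoxide product oxidises ferrous iron, measured as xylenol orange complex via the 573-to-405 nm absorbance ratio after 30 min. Reaction: 50 nM enzyme, 15 min compound preincubation, 45 uM arachidonic acid, 90 min RT, Hepes pH 7.5 with Triton X-100.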
IMPase Li cell = IMPase inhibition in cells with lithium potentiation; Potency, µM (top dose mostly 59.4 µM), for the others: top-dose activity, negative = IMPase inhibition, hits mostly inhibitors; 210,000 compounds, 0.35% hits; CHO-M1 cells, IP1 TR-FRET (IP-One), carbachol + lithium;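 note: IP1 builds up when IMPase is blocked and the TR-FRET signal falls; potency is the fitted concentration of half-maximal effect; plate controls were basal vehicle for no effect and high inhibitor control for full effect; nearly all actives have a fitted effect of over 50% in size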
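IP1 accumulation measured by competitive TR-FRET in lysed CHO-M1 cells after 30 min compound exposure at 37C, with a small lithium addition to potentiate weak responses. Hill-equation AC50 from ratio and donor-channel data.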
12-hLO inh = blocks human 12-lipoxygenase activity | P18054 | purified 12-hLO, xylenol orange hydroperoxide absorbance | Potency, µM (series often up to 57.1 µM), without a hit: at the top dose activity change, negative = inhibition, hits mostly inhibitors | 150,000 compounds, 0.12% hits; note: potency is the fitted concentration of half-maximal effect; nearly all actives have a fitted effect of over 55% in size
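Hydroperoxide output read as Fe(III)-xylenol orange absorbance, 573-to-405 nm ratio, after 30 min reaction with 40 uM arachidonic acid. Enzyme: 150 nM purified human 12hLO, 15 min compound preincubation; 25 mM Hepes pH 7.0, room temperature.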
Numbers without * were called inactive; ? = inconclusive; . = no result shown; [ ] = dose if it differs, or a comment. Unless noted, calls come from the whole dose curve; as a rule, active = well fitted curve in the direction sought with a large enough effect; inconclusive = small, poorly fitted or top-dose-only effect, or another doubt; inactive = no such curve, though single readings can be large; an effect the other way counts as inactive or inconclusive. Unless noted, % is set by controls: 0 for no effect and ±100 for the full control effect.

SMILES	IMPase cell inh	PNC assembly inh	HPGD block	15-hLO-2 inh	IMPase Li cell	12-hLO inh
COCCCn1c(=S)[nH]c2c(sc3ccccc32)c1=O	.	.	.	.	10µM*	.
Cc1[nH]c2ccccc2c1C1C(c2ccccc2)=NN=C(C(C)C)N1O (configuration not stated)	15.2	-103.4*	-16.9%	.	27.4%	-7.8%
CC(=O)Nc1ccc(OCC(O)Cn2c3ccccc3c3ccccc32)cc1 (configuration not stated)	0.4	?	-11.8%	.	1.8%	-0.6%
Cc1ccc(-c2nn(C)c(=O)c3ccccc23)cc1CNC(=O)c1ccco1	4.8	-26.4	3.55µM*	1.3%	-6.3%[38.3 µM]	-5.6%
COC(=O)c1sccc1NC(=O)c1sccc1C	4.4	-100.0*	?	.	-5.4%	-2.4%
CC(=O)c1ccc(NC(=S)NC(C)c2ccc(Cl)cc2Cl)cc1 (configuration not stated)	.	.	.	.	18.4%	.
Cc1nnc(NC(=O)CSc2nc(C(C)C)nc3ccccc23)s1	?	22.0	-1.9%	10.3%[11.4 µM]	7.94µM*	-3.2%
CCOc1ccc(NC(=O)COc2ccc(C(=O)NCCc3ccccc3)cc2)cc1	-7.2	-104.8*	.	.	.	-1.9%
COc1cc(O)c(NC(C)=O)c2nonc12	19.2	-87.8*	-4.1%	-21.4%	31.0%[38.3 µM]	-6.0%
CC(C)NC(=O)NC(=O)COC(=O)c1cccc(OC(F)F)c1	.	.	.	.	-4.7%	.
Cc1cccc(NC(=O)/C(C#N)=C/c2ccc(C)o2)c1	0.8	.	.	.	.	.
O=C(Nc1ccccc1)Nc1cccc(C(F)(F)F)c1	.	.	.	.	14.0%	.
O=C1CC(Sc2nnnn2-c2ccccc2)C(=O)N1c1cccc(Cl)c1 (configuration not stated)	-2.0[1.84 µM]	38.5	31.6µM*	-27.4%[11.4 µM]	9.9%[38.3 µM]	-4.8%
COc1ccc(OCC(=O)Sc2ccc(C)cc2)cc1	-0.3	34.7	14.1µM*	-26.6%	10.5%[38.3 µM]	-10.8%
NC(=O)C1(N2CCCCC2)CCN(C(=O)CSc2nc3ccccc3s2)CC1	14.9	?	-24.5%	0.9%	24.5%[38.3 µM]	-7.6%
Cc1cc(-c2n[nH]c(=S)n2/N=C/c2ccc(C)s2)n[nH]1	.	18.3	25.1µM*	.	-1.0%	0.9%
COc1ccc2nc(SCC(=O)Nc3ccc(S(=O)(=O)Nc4onc(C)c4C)cc3)[nH]c2c1	-0.3	-16.3	17.8µM*	.	2.8%	2.2%
COC(=O)c1sccc1NC(=O)c1c(C)c(-c2cccc(Cl)c2)nc2ccccc12	6.7	?	-13.3%	.	7.1%	-2.3%
N#C/C(=C\c1ccc(O)c(O)c1)C(=O)c1ccc(O)c(O)c1	?	.	7.94µM*	-29.2%	43.8%	?
O=C1C2C3C=CC(C4CC34)C2C(=O)N1Cc1ccco1 (configuration not stated)	.	84.1	-0.6%	.	-2.4%	-3.0%
CCOc1cc(C(=O)Nc2ccc(C)cc2C)ccc1OCC(=O)N1CCCCC1	2.3	-22.9	-2.0%	.	-2.9%	-1.9%
Cc1ccc2cc(CCNC(=O)CC(C)(C)C)c(=O)[nH]c2c1C	?	-14.3	-25.0%	.	12.6µM*	-2.0%
Cc1ccc(/C=c2\sc3nc(-c4ccco4)nn3c2=O)o1	0.0	?	17.8µM*	-6.3%	?	-11.5%
Cc1ccc(N(C(=O)Nc2ccccc2)C2=NCC(C)S2)cc1 (configuration not stated)	4.2[1.84 µM]	23.2	11.2µM*	2.9%[11.4 µM]	13.6%[38.3 µM]	6.4%
N#CC(C#N)=CNCCN1CCN(C=C(C#N)C#N)CC1	.	.	-11.6%	-6.6%[11.4 µM]	2.0%	0.9%[11.4 µM]
SMILES	IMPase cell inh	PNC assembly inh	HPGD block	15-hLO-2 inh	IMPase Li cell	12-hLO inh
Cc1ccc(O)c(C(=O)c2cnc3c(c2)CN(C)C(=O)N3)c1	3.9	?	28.2µM*	-1.2%	19.5%[38.3 µM]	-12.1%
COc1ccc(N2CC(C(=O)NCc3cccnc3)CC2=O)cc1 (configuration not stated)	-4.1	-97.6*	-9.7%	7.2%	-17.2%[38.3 µM]	-0.5%
CC1(O)/C=C\C=C(\CO)C2CC(C)(C)C2(O)CC1 (configuration not stated)	.	.	-3.4%	.	15.2%	.
CCOc1nc(-c2ccccc2O)nc2ccccc12	8.8	?	12.6µM*	14.2%	10.6%	0.8%
CC(C)C(=O)c1cn(CC(=O)NCc2ccco2)c2ccccc12	-0.1	-100.0*	-15.4%	.	1.2%	1.6%
CCn1c(SCc2nc3sc(C(=O)O)c(C)c3c(=O)[nH]2)nc2ccccc21	?	53.7	15.8µM*	10.7%	32.8%[38.3 µM]	0.8%
N#C/C(=C\c1c[nH]c2ccccc12)C(=O)c1ccc(O)c(O)c1	10.0	.	3.55µM*	-28.9%	35.4%	3.98µM*
S=C(Nc1ccccc1)Nc1cccc(Br)c1	.	.	.	.	6.1%	.
CC(C)CNC(=O)c1ccccc1SCC(=O)NC12CC3CC(CC(C3)C1)C2	10.6	?	.	.	.	4.1%
CCNC(=S)NNC(=O)c1ccccc1Cl	.	-80.5*	-4.5%	.	-5.5%	-0.4%
COC(=O)CCCCCN1C(=O)NC(c2ccccc2)C(C(=O)OCc2ccccc2)=C1C (configuration not stated)	.	-92.3*	-6.4%	-4.7%	14.8%	-5.9%
O=C(CCCc1ccccc1)NCc1cn2ccsc2n1	-1.1	22.6	-15.7%	6.1%	15.3%[38.3 µM]	-0.5%
O=C(CSc1cc([N+](=O)[O-])cc(S(=O)(=O)Cc2ccccc2)c1)NC1CC1	.	?	22.4µM*	.	3.0%	-5.1%
Cc1ccc(-n2nc3ccc(N)cc3n2)cc1	-22.8	-9.8	?	-10.2%	-22.5%[38.3 µM]	-11.8%
COc1ccc(S(=O)(=O)Nc2nnc(CC(C)(C)C)s2)cc1	.	.	.	.	4.5%	.
Cc1cc(C)cc(NC(=S)NN)c1	.	.	.	.	0.2%	.
Cc1ccc(SCc2ccc(C(=O)Nc3ccccc3C(=O)NC(C)C)cc2)cc1	-19.4	-87.5*	.	.	.	-0.6%
O=C(NNC(=O)c1cccnc1SCc1cccc([N+](=O)[O-])c1)c1cccnc1	5.0	?	-16.0%	.	3.7%	1.3%
COc1ccc(S(=O)(=O)Nc2nnc(C(C)(C)C)s2)cc1	3.5	?	10µM*	-22.4%	-6.6%[38.3 µM]	-3.6%
CCOC(=O)C1CCN(S(=O)(=O)c2ccc(-n3cnnn3)c(C)c2)CC1	2.7	-100.0*	-7.3%	4.4%	-8.2%[38.3 µM]	0.6%
CC(/C=C1\N=C(SCc2ccccc2)SC1=O)=C\c1ccccc1	.	?	-19.0%	.	-2.5%	-3.8%
